Assay results as given in ChEMBL document CHEMBL1157539, “Thousands of chemical starting points for antimalarial lead identification” (Nature, 2010).

These compounds were tested on HepG2 (assay: GSK_TCMDC: Percent inhibition of human HepG2 cell line. Test compounds present at 10uM.).
Format: functional

Q: For `O=C(/C=C/c1ccc(Cl)c(Cl)c1)N1CCN(C(=O)Nc2ccc(F)c(Cl)c2)CC1`, which Inhibition is on record?
A: The Inhibition was 19%.

Q: With `Cl.NC1=NC(c2ccccc2)N(OCc2ccccc2)C(N)=N1` (centres undefined) as the compound, how does the Inhibition read?
A: The Inhibition was 5%.

Q: `Cl.Oc1cc(-c2nc(-c3ccccc3)[nH]c2-c2ccncc2)ccc1Cl` was tested. Which Inhibition did it give?
A: The Inhibition was 64%.

Q: How did the Inhibition turn out when `Nc1ncc(-c2cccc(F)c2)cc1-c1nc2cc(F)ccc2[nH]1.O=C(O)C(F)(F)F` was run?
A: Its Inhibition is 54%.

Q: With `Oc1ccccc1CN1CCC2(CCCN(Cc3ccccc3F)C2)C1` (centres undefined) as the compound, how does the Inhibition read?
A: Its Inhibition is 13%.

Q: Which Inhibition does the source give for `COc1ccc(CON2C(=N)N=C(N)NC2(C)C)cc1OC.Cl` here?
A: The Inhibition was 68%.

Q: Which Inhibition does the source give for `N#Cc1cccc(COC(=O)C2=C(COc3ccccc3Cl)NC(=O)NC2c2c[nH]c3cnccc23)c1` (centres undefined) here?
A: The Inhibition was 0%.

Q: `CCC(C)NS(=O)(=O)c1ccc2nc(Nc3ccc(C)cc3)n(C3CCCCC3)c2c1` (centres undefined) was tested. Which Inhibition did it give?
A: The Inhibition was 0%.

Q: With `O=C(Nc1ccc(N2CCCN(Cc3cccc(F)c3)CC2)cc1)c1cccs1.O=C(O)C(F)(F)F` as the compound, how does the Inhibition read?
A: Its Inhibition is 2%.

Q: How did the Inhibition turn out when `CCNc1cc(C)nc(Nc2ccc(C)cc2)n1` was run?
A: Its Inhibition is 12%.

Q: With `COC(=O)c1ccc2nc(-c3ccc(C(=O)NC4CCN(Cc5ccccc5)CC4)s3)[nH]c2c1` as the compound, how does the Inhibition read?
A: The Inhibition was 0%.

Q: How did the Inhibition turn out when `Cc1ccc(CN2CCN(c3cc4c(cc3Cl)CCN4C(=O)Cc3ccc(Cl)c(NC(=O)Nc4cccc(C#N)c4)c3)CC2)cc1` was run?
A: Its Inhibition is 3%.

Q: How did the Inhibition turn out when `CCCC(C)N(Cc1ccc(C(C)(C)C)cc1)C(=O)c1ccc(OC)cc1` (centres undefined) was run?
A: Its Inhibition is 7%.

Q: `CC(C)(C)c1ccc(C(=O)Nc2cccc(Nc3c(C(=O)NCc4cccc(C(F)(F)F)c4)cnc4c(O)cccc34)c2)cc1.O=C(O)C(F)(F)F` was tested. Which Inhibition did it give?
A: Its Inhibition is 40%.
